The whole screen tested about 400,000 compounds, of which about 13,000 (3.2%) were called active. Where a call stands in place of a potency, no number is given. Another 18% or so got no clear call; they are omitted. Calls come from the whole dose curve; as a rule, active = well fitted cell-killing curve with a large enough effect; inconclusive = small, poorly fitted or top-dose-only effect, or effect the other way; inactive = flat fitted curve, though single readings scatter. The sample as a whole holds a higher share of actives than the screen did.
Experiment: qHTS assay for MDR1-selective chemotherapeutics: Primary screen using the drug-selected MDR subline cells KB-V1; note: nearly all actives have a fitted effect of over 60% in size
Conditions: KB-V1 MDR cells viability, CellTiter-Glo, 72 h; series mostly up to 46.1 µM
In short: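 Readout: CellTiter-Glo luminescence, 10 min after addition. Cells: KB-V1 MDR subline, 72 h at 37 degrees C with compound. Analysis: corrected, normalized data fitted to concentration-effect curves.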
Potency is the fitted concentration of half-maximal effect.

Row | SMILES | Potency
1 | CCCCNC(=O)C[C@@H]1C[C@@]2(C(=O)OCC)CCC=C2N(Cc2ccco2)C1=O | inactive
2 | CCOC(=O)COc1ccc([N+](=O)[O-])cc1 | inactive
3 | CCc1nc2ccc(C(=O)Nc3cc(-c4ccccc4)ccc3OC)cn2c1N(CC)CC(=O)N(C)C | inactive
4 | O=C(CCCn1c(SCC(=O)c2ccc(F)cc2)nc2ccccc2c1=O)NCc1ccco1 | 5.8 µM (active)
5 | O=C(OC1CC2CC1[C@H]1CCCCN1C2=O)N1CCOCC1 (some centres undefined) | inactive
6 | Cc1noc(C)c1C(=O)Nc1ccccn1 | inactive
7 | Cc1cc(Br)cn2c(Cc3cccc(F)c3)c(-c3cccc(Br)c3)nc12 | inactive
8 | CC1CCN(C(=O)c2cccc(S(=O)(=O)N3CCCc4ccccc43)c2)CC1 | inactive
9 | CCN(CC)S(=O)(=O)c1cccc(NC(=O)c2ccc(S(=O)(=O)N3CCCC3)cc2)c1 | inactive
10 | Cc1ccc(C(=O)c2coc3ccc(O)c(CN(C)C)c23)cc1 | inactive
11 | Cc1cccc(C)c1N1CCN(S(=O)(=O)N2CCOCC2)CC1 | 16.4 µM (active)
12 | CC(C)Cc1nc(Nc2ccc(S(=O)(=O)N3CCCC3)cc2)c2nnn(Cc3ccccc3)c2n1 | 20.6 µM (active)
13 | O=C(CSc1nc2ccccc2o1)N1CCN(c2ccccc2)CC1 | inactive
14 | CNC(=O)C[C@H]1C(=O)N(Cc2ccccc2)C[C@@H]1CSC | inactive
15 | Cc1ccccc1-n1nnnc1SCCCC(=O)c1ccc(F)cc1 | 6.51 µM (active)
16 | CN1CCN(CCCCOc2cccc3ccccc23)CC1 | inactive
17 | O=C(CCC1CCCN(C(=O)Cc2ccc(F)cc2)C1)N1CCN(c2ccccn2)CC1 (centres undefined) | 16.4 µM (active)
18 | CO[C@@H]1CN(C)C(=O)c2cc(NC(=O)Nc3cc(F)ccc3F)ccc2OC[C@H](C)N(C(=O)c2ccccn2)C[C@@H]1C | inactive
19 | CCS(=O)(=O)c1nc(S(=O)(=O)c2ccc(C)cc2)c(NCc2ccc(Cl)cc2)s1 | inactive
20 | C[C@H]1CN([C@@H](C)CO)C(=O)CCCn2nncc2CO[C@@H]1CN(C)Cc1ccc(Oc2ccccc2)cc1 | inactive
21 | CCOCCn1ccc2c(OCC(=O)NCc3ccc(C)cc3)cccc2c1=O | inactive
22 | CS(=O)(=O)N1CCCCC1c1cc(C(=O)NCc2ccccc2)no1 (centres undefined) | inactive
23 | Cc1ccc(C)c(N2CCN(C(=O)CCCCCn3c(=S)[nH]c4ccc(N5CCOCC5)cc4c3=O)CC2)c1 | inactive
24 | O=C1NC(=Nc2ccc(Cl)cc2)SC1Cc1cccc(Cl)c1Cl (centres undefined) | inactive
25 | CC1(C(=O)NCc2ccccc2)CSCC(=O)N1CCCn1ccnc1 (centres undefined) | inactive
26 | CCN(c1ccccc1)S(=O)(=O)c1ccc(N)cc1 | inactive
27 | CCCN(CCC)C(=O)Cn1c(=O)n(-c2ccc(Cl)cc2)c(=O)c2c3c(sc21)CCCCC3 | inactive
28 | COC(=O)c1c(NC(=O)COC(=O)[C@@H](NS(=O)(=O)c2ccccc2)C(C)C)sc2c1CCC2 | 14.6 µM (active)
29 | CC(C)N(C(=O)CN1CCN(S(=O)(=O)c2ccc(Br)s2)CC1)C(C)C | 23.1 µM (active)
